Results from the supplement of paper PMC13380429.
Where a name gives a salt, the structure may show the parent alone.

Columns and labels:
[1] = system: Vero E6 infected with SARS-CoV-2; test: morphology score (similarity to uninfected cells); higher = more like uninfected cells; settings: 24 h
[2] = system: Vero E6 infected with SARS-CoV-2; test: SARS-CoV-2 infection rate relative to infected DMSO; higher = more infection, active = 60 or less; settings: 24 h

| Compound | morphology score [1] | SARS-CoV-2 infection rate [2] |
| --- | --- | --- |
| Cc1cc(-c2cc(O)ccc2Cl)cc2nnc(Nc3ccc(OCCN4CCCC4)cc3)nc12 (0.833333 µM) | -0.04 | 103% (inactive) |
| CCCCCCCCCCCCCCCC(=O)OC[C@@H](NC(=O)C(Cl)Cl)[C@H](O)c1ccc([N+](=O)[O-])cc1 [chloramphenicol-palmitate] (10 µM) | 0.04 | 106% (inactive) |
| CN1CCC(CNc2ccc3ncc(-c4cccc(OC(F)(F)F)c4)n3n2)CC1 (0.833333 µM) | 0.201 | 108% (inactive) |
| CC(=O)C1=C(O)C=C2Oc3c(C(C)=O)c(O)c(C)c(O)c3C2(C)C1=O (stereo not drawn) [usniacin-(+)] (10 µM) | 0.117 | 108% (inactive) |
| O=C1O[C@H]([C@@H](O)CO)C(O)=C1O (10 µM) | 0.1 | 111% (inactive) |
| O=C(O)CCCc1ccc(N(CCCl)CCCl)cc1 [chlorambucil] (10 µM) | 0.143 | 94% (inactive) |
| CCSC(=N)N [EIT-hydrobromide] (10 µM) | -0.0504 | 102% (inactive) |
| COC(=O)C1=C(C)NC(C)=C(C(=O)OC(C)C)[C@@H]1c1cccc2nonc12 [isradipine] (10 µM) | -0.0665 | 104% (inactive) |
| C=CC(=O)c1ccc2ccccc2c1 [JAK3-inhibitor-V] (10 µM) | 0.0151 | 102% (inactive) |
| C=CC(=O)Nc1cccc(Nc2nc(Nc3ccc(NC4CN(CCF)C4)cc3OC)ncc2C(F)(F)F)c1 (0.833333 µM) | -0.356 | 118% (inactive) |
| N=C(N)NS(=O)(=O)c1ccc(N)cc1 [sulfaguanidine] (10 µM) | 0.00117 | 108% (inactive) |
| CC1CCN(C(c2ccc(F)cc2)c2ccc(C(C)C(=O)O)cc2-c2ccc(C(F)(F)F)cc2)CC1 (stereo unspecified) (10 µM) | 0.0608 | 106% (inactive) |
| Nc1ccc(C(=O)O)c(O)c1 [aminosalicylate] (10 µM) | -0.137 | 106% (inactive) |
| O=S(=O)(c1ccccc1)N(CC(F)(F)F)c1ccc(C(O)(C(F)(F)F)C(F)(F)F)cc1 (10 µM) | 0.0275 | 104% (inactive) |
| CCCCCCCCCCCCCCCC=O [1-hexadecanal] (10 µM) | 0.185 | 100% (inactive) |
| CCOc1cc(C(=O)Nc2ccc(Cl)c(-c3nc4ccccc4[nH]3)c2)cc(OCC)c1OCC (10 µM) | -0.0242 | 100% (inactive) |
| CCS(=O)(=O)N1CCN(c2ccc(Nc3ncc(C(N)=O)c(NC4CC4)n3)cc2)CC1 (10 µM) | 0.439 | 123% (inactive) |
| CN(C)c1nc(N(C)C)nc(N(C)C)n1 [altretamine] (10 µM) | -0.171 | 114% (inactive) |
| Cn1cc(C2=C(c3cn(CCCSC(=N)N)c4ccccc34)C(=O)NC2=O)c2ccccc21 [bisindolylmaleimide-IX] (0.833333 µM) | 0.0892 | 91% (inactive) |

| Compound | morphology score [1] | SARS-CoV-2 infection rate [2] |
| --- | --- | --- |
| CNC(=O)c1nn(C)c2c1C(C)(C)Cc1cnc(Nc3ccc(N4CCN(C)CC4)cc3)nc1-2 (10 µM) | -0.142 | 112% (inactive) |
| C[C@@H](NCc1cc(Br)cc2nc(O)c(O)nc12)P(=O)(O)O (10 µM) | 0.0389 | 101% (inactive) |
| O=C(COc1ccc(Cl)cc1)N[C@H]1CC[C@H](NC(=O)COc2ccc(Cl)cc2)CC1 (10 µM) | -0.175 | 106% (inactive) |
| Cc1[nH]c2ccccc2c1CCNC(=O)c1cccs1 (10 µM) | 0.142 | 103% (inactive) |
| C#C[C@]1(O)CC[C@H]2[C@@H]3CCC4=CC(=O)CC[C@@H]4[C@H]3C(=C)C[C@@]21CC [etonogestrel] (10 µM) | 0.249 | 90.5% (inactive) |
| CCCC[C@H]1OC(=O)c2ccccc21 [butylphthalide] (10 µM) | -0.108 | 102% (inactive) |
| CCOC(=O)C1=C[C@@H](OC(CC)CC)[C@H](NC(C)=O)[C@@H](N)C1 [oseltamivir-phosphate] (10 µM) | 0.239 | 85.5% (inactive) |
| COc1cc(N)c(Cl)cc1C(=O)CCC1CCN(CCNS(C)(=O)=O)CC1 (10 µM) | 0.0872 | 97.5% (inactive) |
| O=C(O)c1ccc(/C=C2\SC(=S)N(c3cccc(C(F)(F)F)c3)C2=O)cc1 (10 µM) | 0.125 | 108% (inactive) |
| C=CC(=O)Nc1cccc(Nc2nc(Nc3ccc(N4CCN(C(C)=O)CC4)cc3OC)ncc2C(F)(F)F)c1 [rociletinib] (10 µM) | -0.408 | 106% (inactive) |
| CC[C@H]1OC(=O)[C@H](C)[C@@H](O[C@H]2C[C@@](C)(OC)[C@@H](O)[C@H](C)O2)[C@H](C)[C@@H](O[C@@H]2O[C@H](C)C[C@H](N(C)C)[C@H]2O)[C@](C)(O)C[C@@H](C)CN(C)[C@H](C)[C@@H](O)[C@]1(C)O [azithromycin] (10 µM) | 0.236 | 98.5% (inactive) |
| CS(=O)(=O)CCNCc1nc(-c2ccc3ncnc(Nc4ccc(OCc5cccc(F)c5)c(Cl)c4)c3c2)cs1 (10 µM) | -0.294 | 116% (inactive) |
| NC(=O)C[S+]([O-])C(c1ccccc1)c1ccccc1 (stereo unspecified) (10 µM) | 0.113 | 106% (inactive) |
| CCCn1c(=O)c2nc(C34CC5CC(CC3C5)C4)[nH]c2n(CCC)c1=O (10 µM) | 0.134 | 94% (inactive) |
| N#Cc1c(N)nc(SCc2ncc[nH]2)c(C#N)c1-c1ccc(O)cc1 (10 µM) | -0.0242 | 108% (inactive) |
| CC(Oc1ccc(O)cc1)(P(=O)(O)O)P(=O)(O)O (10 µM) | 0.0418 | 107% (inactive) |
| CC(C)(COP(=O)(O)OP(=O)(O)OC[C@H]1O[C@@H](n2cnc3c(N)ncnc32)[C@H](O)[C@@H]1OP(=O)(O)O)[C@@H](O)C(=O)NCCC(=O)NCCS [coenzyme-A] (10 µM) | 0.0234 | 102% (inactive) |
| CC(C)[N+](C)(CCC(C(N)=O)(c1ccccc1)c1ccccc1)C(C)C [isopropamide-iodide] (10 µM) | 0.192 | 100% (inactive) |
| O=Nc1c(-c2c(O)[nH]c3cc(Br)ccc23)[nH]c2ccccc12 [GSK-3-inhibitor-IX] (0.833333 µM) | -0.0517 | 67% (inactive) |
